High-throughput results as filed in PubChem BioAssay.
Compounds with a hit are over-represented: about 0.49% of the library has one in this group of screens.
Vif-A3F inh – qHTS for Inhibitors of Vif-A3F Interactions: qHTS. HeLa A3F-eYFP + Vif (tagged APOBEC3F with the HIV-1 protein that degrades it), YFP fluorescence increase. AID 602313, 2012. 0.2% of 390,000 active. Potency, µM (highest dose often 46.1 µM), without a hit: at the highest dose activity, negative = active; further: potency means the concentration at half of the fitted maximal effect; % of control where 0% means no effect; nearly all actives have a fitted effect of over 65% in size
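Fluorescence increase (Ex 488/Em 500-530) after overnight compound treatment at 37 deg C flags inhibition of Vif-driven A3F-eYFP loss in stable HeLa A3F-eYFP/Vif cells seeded overnight beforehand.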
LDHA block – qHTS assay for inhibitors of human lactate dehydrogenase; L-lactate dehydrogenase A chain (Homo sapiens), P00338; purified LDHA, NADH/diaphorase-resazurin fluorescence; stronger effect = lower value; activity change, % (values are at about 110 or 230 µM); 0.15% of 480,000 active; in the data active means activity change below about -30%; inconclusive means mostly about -25% to -30%;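 further: plate controls were DMSO wells for no effect and wells without enzyme for full effect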
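Human LDH5 (2 nM) was incubated with 0.06 mM NADH and 0.2 mM pyruvate for 5 min at room temperature in Tris pH 7.4. Remaining NADH was coupled through diaphorase/resazurin, and resorufin fluorescence was read at 0 and 20 min.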
Apoferritin bind – qHTS Assay for Identification of Novel General Anesthetics; Ferritin light chain (Equus caballus), P02791; apoferritin/1-aminoanthracene competitive binding, fluorescence; Potency, µM (doses to about 77.5 µM), for inactives: top-dose activity change, negative = displacement, usual class: inhibitors; 0.074% of 350,000 active; further: potency means the concentration at half of the fitted maximal effect; on the % scale 0 is the no-effect control and ±100 the full control effect; nearly all actives have a fitted effect of over 20% in size
Target sequence (P02791 2-175 limits assumed): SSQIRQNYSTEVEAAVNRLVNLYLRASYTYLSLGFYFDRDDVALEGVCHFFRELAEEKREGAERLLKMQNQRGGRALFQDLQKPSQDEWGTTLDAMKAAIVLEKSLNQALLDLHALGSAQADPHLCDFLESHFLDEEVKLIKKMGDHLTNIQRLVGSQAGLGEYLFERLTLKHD
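Concentration-response curves derived by four-parameter Hill fitting of normalized fluorescence, where compounds displaced 1-AMA from 10 uM horse apoferritin following a brief 10 min room-temperature incubation; propofol titration acted as positive control.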
Vif-APOBEC3G blk – qHTS for Inhibitors of Vif-A3G Interactions: qHTS; AID 602310, 2012; Potency, µM (doses to about 46.1 µM), for the others: at the highest dose activity, negative = active, hits mostly inhibitors; HeLa A3G-eYFP + Vif (tagged APOBEC3G with the HIV-1 protein that degrades it), YFP fluorescence, overnight; DNA dC->dU-editing enzyme APOBEC-3G (Homo sapiens), Q9HC16; 0.076% of 410,000 active; further: potency means the concentration at half of the fitted maximal effect; on the % scale 0 is the no-effect control and ±100 the full control effect; nearly all actives have a fitted effect of over 60% in size
Target sequence (Q9HC16 whole entry, looked up): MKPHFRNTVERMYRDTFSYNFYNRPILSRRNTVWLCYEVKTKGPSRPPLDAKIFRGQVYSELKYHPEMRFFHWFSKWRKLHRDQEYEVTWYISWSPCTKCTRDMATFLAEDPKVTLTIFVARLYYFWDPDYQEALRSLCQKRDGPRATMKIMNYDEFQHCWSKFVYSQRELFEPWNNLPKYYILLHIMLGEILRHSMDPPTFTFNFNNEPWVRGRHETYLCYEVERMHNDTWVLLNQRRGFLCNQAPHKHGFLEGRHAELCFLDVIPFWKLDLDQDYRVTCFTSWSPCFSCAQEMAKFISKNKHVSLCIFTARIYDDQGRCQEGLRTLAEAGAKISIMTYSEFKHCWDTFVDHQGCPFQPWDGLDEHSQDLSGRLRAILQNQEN
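Read-out is eYFP fluorescence (Ex 488/Em 500-530) from Vif-expressing HeLa A3G-eYFP cells; more signal means A3G escaped Vif-mediated degradation. Cells plated overnight, compound pinned in, incubated overnight at 37 deg C.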
Epigenetic derep – Quantitative High-Throughput Screen for Regulators of Epigenetic Control; 0.2% of 280,000 active; murine LDR cells, GFP reporter derepression, 30 h; Potency, µM (titrated, usually from 53.9 µM), inactives show at the highest dose GFP activation, actives largely listed as activators; further: potency means the concentration at half of the fitted maximal effect; % of control where 0% means no effect; nearly all actives have a fitted effect of over 60% in size
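Murine LDR cells bearing a silenced CMV-driven GFP reporter were exposed to compound for 30 h at 37 C. After PBS washes, GFP-positive cells (20-120 um objects) counted by laser-scanning microplate cytometry.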
The depositor's hits bear a star; u = inconclusive; x = not tested or not shown; [ ] = remark or other dose. Unless noted, the call rests on the fitted dose curve; in most records, active means well fitted curve in the direction sought with a large enough effect; inconclusive means small, poorly fitted or top-dose-only effect, or another doubt; inactive means no such curve, though single readings can be large; an effect the other way counts as inactive or inconclusive.

SMILES	Vif-A3F inh	LDHA block	Apoferritin bind	Vif-APOBEC3G blk	Epigenetic derep
COc1cccc(C2[C@H](C)C3(CCN2C)OCCO3)c1 (some centres not stated)	-1%	-4	-1%	-2%	2%
O=C(O[C@@H]1Cc2c(O)cc(O)cc2O[C@@H]1c1cc(O)c(O)c(O)c1)c1cc(O)c(O)c(O)c1	x	x	2%	x	-1%
Cc1ccc(NS(=O)(=O)c2cc([N+](=O)[O-])ccc2NNC(=S)Nc2cccc(Cl)c2)c(C)c1	-19%	-10	-21%	2%	4%
COc1ccc(-c2cc(C(F)(F)F)c3c(n2)sc2c(O)cc(=O)[nH]c23)c(OC)c1	u	-7	-6%	-28%	11µM*
O=C1Nc2ccccc2/C1=C/c1cnc(-c2ccccc2)[nH]1	-13%	-1	u	-8%	22µM*
CCN1CCN(Cc2cccc(Oc3ccccc3)c2)CC1	4%	-32*	-23%	-1%	-5%
Nc1ccccc1SC(CC(=O)c1ccccc1)c1ccccc1 (configuration not stated)	u	3	x	-6%	x
CC(C)N1CCc2c(sc(NC(=O)c3cc(-c4cccs4)nc4ccccc34)c2C(N)=O)C1	u	3	-14%	7.1µM*	18µM*
CNC(=O)c1c(NC(=O)c2ccc(S(=O)(=O)N(C)c3ccccc3)cc2)sc2c1CCN(C(C)C)C2	7.1µM*	-1	u	u	x
C=CCOn1c(=O)c(C)[n+]([O-])c2ccccc21	-10%	2	-7%	u	u
CCN(CC)c1ccc2cc(-c3nc4sc5c(c4c(=O)[nH]3)CCC(C(C)(C)C)C5)c(=O)oc2c1 (configuration not stated)	u	-7	-8%	10µM*	1%
O=C(Oc1ccc(Br)cc1C(=S)N1CCCC1)c1ccccc1Cl	-4%	-1	-13%	-3%	-2%
CC(C)CNC(=O)CCSc1nc(-c2ccc3c(c2)OCO3)cc(C(F)(F)F)n1	-4%	-1	-6%	-1%	2%
CCOc1cc(CN2CCCCCC2c2ccccc2Cl)ccc1OCC(N)=O (configuration not stated)	x	3	x	x	x
Nc1ccc(Sc2ccc([N+](=O)[O-])cc2)cc1	-6%	-2	11µM*	-4%	-1%
Cc1cccc2c(=O)n3c(cc12)-c1[nH]c2ccccc2c1CC3	22µM*	-5	x	-26%	x
CCCCCC(=O)N1C[C@H](n2cc(C3CC3)nn2)[C@@H](O)C[C@@H]1c1ccc(C)cc1	-1%	-3	x	4%	x
CN(C)c1ccc(/C=C/c2ccnc3ccc(I)cc23)cc1	x	5	x	8.9µM*	x
CCCCCNC(=O)C(C#N)c1nc2ccccc2nc1N1CCCC1 (configuration not stated)	7.1µM*	4	3%	-17%	0%
O=C(NC1CCCCC1)C(c1ccccn1)N(C(=O)c1csnn1)c1ccccc1 (configuration not stated)	0%	-18	1%	1%	x
Nc1nnnn1/N=C/c1cc(Br)ccc1O	-5%	-47*	x	1%	x
COc1cc(C(=O)N2CCN(Cc3ccccn3)CC2)cc(OC)c1OC	-5%	-23	10%	-3%	x
COc1ccc(CCNC(=O)c2cccc3c2C(=O)N(C2CCCCC2)C3)cc1OC	-2%	-3	-22%	0%	x
Fc1ccccc1CNc1nc(NCC2CC2)nc2ccsc12	x	-5	x	-14%	x
CC1=C(C(=O)Nc2ccccc2)C(c2ccc(C)cc2)N=C(Nc2nc3ccccc3o2)N1 (configuration not stated)	10µM*	-3	-8%	u	0%
SMILES	Vif-A3F inh	LDHA block	Apoferritin bind	Vif-APOBEC3G blk	Epigenetic derep
Cc1ncc(-c2ccc(S(=O)(=O)Nc3cccc(Cl)c3C)cc2)o1	x	-31*	x	x	x
CCOc1cc(S(=O)(=O)N2CCN=C2Cc2ccccc2)ccc1F	-2%	-8	-3%	1%	x
CN(C)c1ccc(/C=C/c2ccnc3ccc4ccccc4c23)cc1	x	x	x	6%	x
O=C(OCC(=O)N(Cc1ccccc1)Cc1ccccc1)c1ccc2ccccc2n1	x	-37*	x	x	x
CN(C)CCCN1C(=O)c2cccc3c(Br)ccc(c23)C1=O	-10%	3	-8%	7%	u
Nc1c(C(=O)Nc2ccc(Cl)c(Cl)c2)sc2nc(-c3cccnc3)ccc12	x	x	1%	x	4%
COc1ccc(NC(=O)c2c(NC(=O)CCC(=O)O)sc3c2CCC(C(C)(C)C)C3)cc1 (configuration not stated)	x	-30*	x	x	x
COc1ccc(-c2c3c(nc4sc(C(=O)Nc5ccc(Cl)cc5)c(N)c24)CC(C)(C)CC3=O)cc1	x	-3	-5%	x	0%
OC(c1ccccc1)(c1ccccc1)C1CCN(C(=S)NC2CCCC2)CC1	-6%	-7	-23%	0%	-1%[10.1 µM]
COc1cc(/C=C2/SC(=S)NC2=O)ccc1OS(=O)(=O)c1ccc(C)cc1	-1%	-34*	-24%	-20%	0%
CC(C)(C)c1ccc2cc(C(=O)O)[nH]c2c1	x	-10	x	x	x
Cc1nc2ccccc2oc1=O	x	x	x	x	1%
COC(=O)c1ccccc1SC(CC(=O)c1ccccc1)c1ccc(F)cc1 (configuration not stated)	-6%	-12	-11%	-7%	22µM*
Cc1cccnc1NCc1ccc(O)c2ncccc12	0%	15	u	-16%	6.3µM*
CC1(C)C2CCC(C2)C1(C)NC(=O)CN1CCN(Cc2ccccc2)CC1 (configuration not stated)	1%	-40*	-15%	-5%	-3%
Fc1ccc(COc2ccc3ccccc3c2CNc2nn[nH]n2)cc1	-1%	-4	2%	13µM*	-1%
CC(C)Oc1ccc2c(=O)cc(-c3ccccc3)oc2c1	x	x	-6%	x	5%
Cc1ccc(OCCOCCN2CCN(C)CC2)c(C(C)(C)C)c1	-8%	-32*	-5%	-1%	x
Cc1ccc(NC(=O)CS(=O)CC(=O)Nc2ccc(N3CCOCC3)cc2)cc1Cl (configuration not stated)	-17%	-31*	u	-7%	-2%
COCC(C)n1c(C)cc(C(=O)CSc2ncccn2)c1C (configuration not stated)	2%	-10	-18%	2%	0%
COC(=O)C(=O)C1=C(C)OC(N)=C(C#N)C1c1ccccc1 (configuration not stated)	x	11	x	x	x
CC(CCC(C)[n+]1cccc(Br)c1)[n+]1cccc(Br)c1 (configuration not stated)	x	-31*	x	1%	x
Cc1cc(C(=O)OCC(=O)N(CC(C)C)c2c(N)n(Cc3ccccc3)c(=O)[nH]c2=O)c2ccccc2n1	-6%	-3	x	-1%	x
COc1cccc(CN2C(=O)[C@H]3Cc4c([nH]c5ccccc45)C(C)(C)N3C2=O)c1	0%	-3	x	0%	x
